MARV entry inh – blocks Marburg virus binding to or entry into cells; Marburg virus pseudotyped entry inhibition, cell reporter; Potency, µM (doses to about 37.8 µM), usual class: inhibitors; hit rate 1.8% among 300,000; calls by dose curve; tested in HEK293 cells
Lassa entry inh – inhibitors of Lassa virus binding or cell entry; Lassa virus pseudotype entry inhibition, cell reporter; Potency, µM (doses to about 37.9 µM), hits mostly inhibitors; hit rate 1.2% among 300,000; AID 540256; calls by dose curve; tested in HEK293 cells; also: nearly all actives have a fitted effect of over 50% in size
HCV inh – inhibitors of hepatitis C virus infection | Huh7.5.1 HCVcc-Cre infection, luciferase reporter, 44 h | Potency, µM (top dose mostly 41.8 µM), hits mostly inhibitors | hit rate 3.4% among 340,000 | AID 651820; active = well fitted inhibition curve with a large enough effect; inconclusive = small, poorly fitted or top-dose-only effect, or another doubt; inactive = no such curve, though single readings can be large or run the other way
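Infectious HCV cell culture screen: compound-treated cells (1,000/well, pre-plated 4 h) are infected with HCVcc-Cre at roughly 0.5 moi and grown 44 h. Infection is quantified by luciferase signal after 15 min substrate incubation at room temperature.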
HCMV antiviral – inhibitors of human cytomegalovirus; hit rate 4.5% among 410,000; AID 1259415; HFF cells, HCMV-luciferase reporter, 72 h; active compounds read low; activity change, negative = inhibition, % at 57.5 µM; in the data active = activity change below about -60%; inconclusive = no clear call, values can overlap the other calls; inactive = above about -39%
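Human foreskin fibroblasts infected with luciferase-reporter HCMV at MOI 1 PFU/cell, compounds at two doses. Luciferase measured 72 h post infection; normalized to buffer-only basal and Salinomycin (10uM) controls.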
FMDV inh – foot and mouth disease virus antiviral activity; FMDV antiviral cell-based qHTS; Potency, µM (highest dose often 57.9 µM), hits mostly inhibitors; hit rate 1.2% among 410,000; AID 1159524; calls by dose curve; tested in HEK293T cells; also: read-out not given here; nearly all actives have a fitted effect of over 45% in size
Large screens that a line does not name were inactive; ! = not confirmed by another sample. The list is not random: actives were taken first. Their share in the collection is about 7.9%.

Fc1ccc(-n2ncc3c(Nc4cccc(Cl)c4)ncnc32)cc1	HCMV antiviral -65.6 (no result: MARV entry inh, HCV inh)
CN(C)c1ccc(/C=C/c2ccc3ccccc3[n+]2C)cc1	MARV entry inh inconclusive, Lassa entry inh inconclusive, HCV inh 0.89µM, HCMV antiviral -99, FMDV inh inconclusive
O=C(CCC1N=C2c3ccccc3N=C(SCC(=O)Nc3ccc(F)cc3)N2C1=O)NCc1cccs1 (stereo not drawn)	HCMV antiviral -80, FMDV inh inconclusive (no result: MARV entry inh, HCV inh)
CC(=O)c1c(C)[nH]c(C(=O)COc2cc(C)cc(C)c2)c1C	MARV entry inh inconclusive, HCV inh inconclusive, HCMV antiviral -62
CC(C)(C)c1ccc(NC(=O)COC(=O)c2ccc(NS(=O)(=O)c3ccc(F)c(F)c3)cc2)cc1	MARV entry inh inconclusive, Lassa entry inh 13µM, FMDV inh inconclusive
CCCCN(CC)CCNC(=O)c1cc2c(=O)n(CC)c3ccccc3c2s1	MARV entry inh inconclusive, Lassa entry inh inconclusive, HCV inh 2.5µM
Clc1ccc(-c2nnc(NCc3ccccc3)c3ccccc23)cc1	MARV entry inh inconclusive, Lassa entry inh inconclusive, HCV inh inconclusive, FMDV inh inconclusive
COc1ccc(CN2CCN(C(C)=O)CC2)cc1OC1CCN(C(=O)c2ccc3ccccc3n2)CC1	none (no result: MARV entry inh, Lassa entry inh, HCV inh, HCMV antiviral)
CCCOc1ccccc1-n1sc2c(c1=S)-c1cc(OC)cc3c1N(C(=O)C3=O)C2(C)C	MARV entry inh inconclusive, Lassa entry inh inconclusive, HCV inh 12.6µM, FMDV inh inconclusive
O=C(CNC(=O)c1ccc(S(=O)(=O)N2CCCC2)cc1)N/N=C/c1ccccc1Cl	HCV inh inconclusive, HCMV antiviral -63, FMDV inh inconclusive
CC(=O)Nc1c([N+](=O)[O-])cc(C)c(Cl)c1[N+](=O)[O-]	MARV entry inh inconclusive, HCMV antiviral -77
Clc1ccc2nc(-c3ccc(Cl)nc3)[nH]c2c1	MARV entry inh 7.94µM, Lassa entry inh inconclusive, HCV inh inconclusive
CCOC(=O)CNC(=O)N1[C@H](c2cccs2)[C@@H](C)C(=O)[C@@H](C)[C@@H]1c1cccs1	none (no result: HCV inh)
COc1ccc(NS(=O)(=O)c2ccc3c(c2)CC(C)N3C(C)=O)c(OC)c1 (stereo not drawn)	none (no result: MARV entry inh, HCV inh)
CC1(C)SC(=S)N(/N=C/c2ccccc2O)C1N(O)C(=O)Nc1ccccc1 (stereo not drawn)	MARV entry inh inconclusive, HCV inh 11µM, HCMV antiviral inconclusive
O=C(OCCN1C(=O)c2cccc3c(N4CCOCC4)ccc(c23)C1=O)c1ccccc1Cl	MARV entry inh 7.08µM, Lassa entry inh inconclusive, HCV inh inconclusive, HCMV antiviral inconclusive, FMDV inh inconclusive
CCOC(=O)CSc1nc2c(sc(=S)n2-c2ccccc2OC)c(=O)n1-c1ccccc1OC	MARV entry inh inconclusive, HCV inh inconclusive
CC(NCC(O)COc1ccc(Br)cc1)c1ccccc1 (stereo not drawn)	HCV inh inconclusive (no result: MARV entry inh, Lassa entry inh)
CC1(C(=O)N/N=C/c2ccc([N+](=O)[O-])o2)CC1(Br)Br (stereo not drawn)	MARV entry inh inconclusive, Lassa entry inh 12.6µM, HCV inh inconclusive, HCMV antiviral -60.3
Cc1ccc(C(OCCN(C)C)c2cccc(C(F)(F)F)c2)cc1 (stereo not drawn)	MARV entry inh 21µM, Lassa entry inh inconclusive, HCV inh inconclusive, HCMV antiviral inconclusive
O=C(NCc1ccccc1)c1cc[n+](CC(=O)c2cccs2)cc1	none
COc1ccc(CN2CCC3(CCC(CNC(=O)C4CCCO4)O3)CC2)c(C)c1C (stereo not drawn)	none (no result: MARV entry inh, Lassa entry inh, HCV inh, HCMV antiviral)
O=C1O[C@H](Nc2ccc(Br)cn2)c2ccccc21	none (no result: Lassa entry inh, HCV inh, HCMV antiviral, FMDV inh)
CCOCCOC(=O)c1[nH]c2c(c1C)C(=O)CC(c1ccc(OC)c(OC)c1)C2 (stereo not drawn)	MARV entry inh inconclusive, Lassa entry inh inconclusive, HCV inh inconclusive, HCMV antiviral inconclusive, FMDV inh 22µM
CC(CNc1nc2ccccc2c2nc(-c3ccccc3)nn12)c1ccccc1 (stereo not drawn)	HCMV antiviral -94, FMDV inh inconclusive (no result: Lassa entry inh, HCV inh)
C(=N\Nc1nc2ccccc2s1)/c1ccccn1	MARV entry inh inconclusive, Lassa entry inh 0.89µM, HCV inh 1.8µM, HCMV antiviral -97, FMDV inh 3.5µM
CC(=O)c1ccc(N2CCN(C(=O)Nc3ccc(Cl)cc3)CC2)cc1	HCV inh inconclusive, HCMV antiviral inconclusive
Cc1ccccc1-c1cnc(C(O)c2cc(Cl)cc(Cl)c2)[nH]1 (stereo not drawn)	none (no result: MARV entry inh, Lassa entry inh, HCV inh)
COCCN(C(=O)Cc1cccs1)C(C(=O)NCc1ccc(OC)cc1)c1ccc(C)cc1 (stereo not drawn)	MARV entry inh inconclusive, Lassa entry inh inconclusive, HCV inh inconclusive (no result: FMDV inh)
Cc1cc(C)c(S(=O)(=O)N[C@H]2CC[C@@]34CCCN3C(=O)CCC[C@H]4[C@H]2Cc2ccccc2)c(C)c1	none (no result: MARV entry inh, Lassa entry inh, HCV inh, FMDV inh)
CCOC(=O)c1c(NC(NC(=O)C(C)C)C(Cl)(Cl)Cl)sc2c1CCC2 (stereo not drawn)	MARV entry inh 11µM, Lassa entry inh inconclusive, HCV inh inconclusive, FMDV inh inconclusive
CC(C)(C)c1ccc(C(=O)NCCOc2ccccc2F)cc1	MARV entry inh inconclusive, Lassa entry inh inconclusive, HCMV antiviral -69, FMDV inh 35µM
CCN(CC)C(=O)CSc1nc(-c2ccccc2)cc(-c2ccc(OC)cc2)c1C#N	HCMV antiviral -65 (no result: HCV inh)
COC1=C[C@H](C(=O)NC2CCN(Cc3ccccc3)CC2)[C@H](C)[C@@H](c2ccccc2)CC1=O	none (no result: Lassa entry inh, HCV inh, HCMV antiviral, FMDV inh)
COCCNC(=S)N(CCc1c(C)[nH]c2ccc(F)cc12)Cc1cccs1	HCV inh inconclusive, HCMV antiviral inconclusive (no result: MARV entry inh, Lassa entry inh)
NC(=O)C(C(=O)/C=C/c1ccc(Cl)cc1)=C1SCCS1	HCV inh inconclusive, HCMV antiviral -101, FMDV inh inconclusive (no result: MARV entry inh, Lassa entry inh)
Cc1[nH]c(=O)c(C(=O)/C=C/c2ccccc2F)c2c1CCCC2	MARV entry inh 12µM, Lassa entry inh 10µM, HCV inh 2.5µM, HCMV antiviral -102, FMDV inh 14µM
Cc1nc(N2CCCC2)c2c(C(=O)Nc3cccc(Cl)c3)c(C)oc2n1	none (no result: MARV entry inh, HCV inh)
COC(=O)[C@]1(C)N[C@H](CN(C)C(=O)Nc2ccc(C)cc2)[C@@H]2C(=O)N(C)C(=O)[C@@H]21	HCV inh 1µM (no result: MARV entry inh, Lassa entry inh)
CNC(=O)c1cc(C(=O)c2ccc(F)cc2C(F)(F)F)c[nH]1	FMDV inh inconclusive (no result: MARV entry inh, Lassa entry inh)
CCOC(=O)NN=C1C[C@@H](O)[C@@H](O)[C@@H]2[C@H]3C(=O)N(C4CCCCC4)C(=O)[C@@H]3CC[C@@H]12	none (no result: HCV inh, HCMV antiviral, FMDV inh)
COC(=O)c1[nH]c2ccccc2c1NC(=O)CN1CCCCCC1	Lassa entry inh inconclusive, HCV inh inconclusive
Cc1ccc(S(=O)(=O)/N=C(\CCl)N2CCOCC2)cc1	MARV entry inh inconclusive, Lassa entry inh inconclusive, HCV inh 10µM, FMDV inh 25µM
COc1ccc(-c2nc(CN(C)C(C)c3ccon3)c(C)o2)c(C)c1C (stereo not drawn)	MARV entry inh inconclusive, HCV inh 10µM, HCMV antiviral inconclusive
CCOc1ccc(Cl)cc1C1=CC(=O)C[C@H](c2ccc(OC)cc2)C1	HCV inh 8.91µM (no result: MARV entry inh, Lassa entry inh)
COC(=O)C1=C/CCCN(C(c2ccccc2)c2ccccc2)/C=C\1C(=O)OC	none (no result: MARV entry inh, Lassa entry inh, HCV inh)
COc1ccc(/C=C/C(=O)NC(=S)NNC(=O)c2ccco2)cc1OC	none (no result: MARV entry inh, Lassa entry inh)
O=c1cnn([C@@H]2O[C@H](CO)[C@@H](O)[C@H]2O)c(=O)[nH]1	MARV entry inh inconclusive, Lassa entry inh 0.092µM (no result: HCMV antiviral)
O=C(c1ccoc1)N1CCC2(CC1)Oc1ccc(Cl)cc1C(=O)C21CC(c2ccccc2)=NO1 (stereo not drawn)	HCV inh 11µM (no result: MARV entry inh, Lassa entry inh)
CSc1ccc(CCNC(=O)c2ccc3c(c2)nc2n3CCCCC2)cc1	HCMV antiviral -76 (no result: MARV entry inh, HCV inh)
Cc1ccsc1/C=N/Nc1cccc(C(=O)O)c1	MARV entry inh inconclusive, Lassa entry inh inconclusive, FMDV inh 4.5µM
O=C(OCC(=O)N1CCc2ccccc21)[C@@H]1CC(O)CN1S(=O)(=O)c1ccc(Cl)cc1 (stereo partly drawn)	none (no result: MARV entry inh, Lassa entry inh)

From PubChem BioAssay
